Activity calls are given as the source filed them. The rule behind the calls is not given here.
Experiment: BioD-coupled fluorescence displacement counter-assay – biochemical, dry powder samples, counter-screen, dose response (AID 743363)
Details: FL-DTB/streptavidin fluorescence displacement counter-screen; series mostly up to 10 µM; activity, interference signal: at the top concentration

Row | Compound | activity, interference signal
1 | CC(=O)c1ccc(N2CCN(C(=O)c3cc4c(cn3)OCO4)CC2)cc1 | 2.16% (inactive)
2 | COCC(=O)N1CC[C@@H]2[C@@H](CO)N(C)c3ccc(-c4cccc(F)c4)cc3[C@@H]21 | -1.63% (inactive)
3 | COc1ccccc1C(=O)N1CCN(c2ccc(C(C)=O)cc2)CC1 | 2.61% (inactive)
4 | CS(=O)(=O)c1ccc(N2CCN(C(=O)c3ccc4c(c3)OCO4)CC2)cc1 | -0.775% (inactive)
5 | CC(=O)c1ccc(N2CCN(C(=O)c3cccc4c3OCO4)CC2)cc1 | -6.09% (inactive)
6 | COc1ccccc1NC(=O)N1CC[C@@H]2[C@@H](CO)N(C)c3ccc(-c4cccc(F)c4)cc3[C@@H]21 | -1.86% (inactive)
7 | CNS(=O)(=O)c1ccc(N2CCN(C(=O)c3ccc4c(c3)OCO4)CC2)cc1 | -1.07% (inactive)
8 | O=C(c1ccc2c(c1)OCO2)N1CCN(c2ccc(OC(F)(F)F)cc2)CC1 | -5.37% (inactive)
9 | CC(=O)c1ccc(N2CCN(C(=O)c3ccccc3F)CC2)cc1 | 0.666% (inactive)
10 | CC(=O)c1ccc(N2CC3CC2CN3C(=O)c2ccc3c(c2)OCO3)cc1 (stereo not given) | -5.12% (inactive)
11 | CN1c2ccc(-c3ccc(F)cc3)cc2[C@H]2[C@H](CCN2C(=O)Nc2ccc(F)cc2)[C@H]1CO | -3.2% (inactive)
12 | N#Cc1ccc(N2CCN(C(=O)c3ccc4c(c3)OCO4)CC2)cc1 | 1.76% (inactive)
13 | COc1ccc(C(=O)N2CCN(c3ccc(C(C)=O)cc3)CC2)cc1OC | 2.26% (inactive)
14 | CC(=O)c1ccc(N2CCN(C(=O)c3ccc4c(c3)OCO4)CC2)cc1 | 1.39% (inactive)
15 | CC(C)NC(=O)N1CC[C@@H]2[C@@H](CO)N(C)c3ccc(-c4cccc(F)c4)cc3[C@@H]21 | 1.18% (inactive)
16 | CC(=O)c1ccc(N2CCN(C(=O)c3ccc4c(c3C)OCO4)CC2)cc1 | 3.39% (inactive)
17 | COc1cc2c(cc1C(=O)N1CCN(c3ccc(C(C)=O)cc3)CC1)OCO2 | 3.28% (inactive)
18 | CCCCCCCC(=O)N1CC[C@@H]2[C@@H](CO)N(C)c3ccc(-c4cccc(F)c4)cc3[C@@H]21 | -1.81% (inactive)
19 | CN1c2ccc(-c3cccc(F)c3)cc2[C@@H]2[C@@H](CCN2C(=O)c2ccc3c(c2)OCO3)[C@H]1CO | -3.71% (inactive)
20 | CC(=O)c1ccc(N2CCN(C(=O)c3ccc4ocnc4c3)CC2)cc1 | 3.93% (inactive)
21 | CCCNC(=O)N1CC[C@@H]2[C@@H](CO)N(C)c3ccc(-c4ccc(F)cc4)cc3[C@@H]21 | 0.052% (inactive)
22 | COc1cccc(NC(=O)N2CC[C@@H]3[C@@H](CO)N(C)c4ccc(-c5cccc(F)c5)cc4[C@@H]32)c1 | 0.165% (inactive)
23 | CN1c2ccc(-c3cccc(F)c3)cc2[C@H]2[C@H](CCN2C(=O)c2ccc3c(c2)OCO3)[C@@H]1CO | 3.59% (inactive)
24 | CC(C)NC(=O)N1CC[C@@H]2[C@@H](CO)N(C)c3ccc(-c4ccc(F)cc4)cc3[C@@H]21 | -2.03% (inactive)
25 | COc1ccc(NC(=O)N2CC[C@@H]3[C@@H](CO)N(C)c4ccc(-c5ccc(F)cc5)cc4[C@@H]32)cc1 | -0.042% (inactive)
26 | O=C(c1ccc2c(c1)OCO2)N1CCN(c2ccc(S(=O)(=O)C(F)F)cc2)CC1 | 3.47% (inactive)
27 | COC(=O)c1ccc(N2CCN(C(=O)c3ccc4c(c3)OCO4)CC2)cc1 | -1.63% (inactive)
28 | CN1c2ccc(-c3cccc(F)c3)cc2[C@H]2[C@H](CCN2C(=O)Cc2cccnc2)[C@H]1CO | -4.99% (inactive)
29 | CC(=O)c1ccc(N2CC3(CN(C(=O)c4ccc5c(c4)OCO5)C3)C2)cc1 | 0.065% (inactive)
30 | CC(=O)c1ccc(N2CCN(C(=O)c3ccc4c(c3)OC(F)(F)O4)CC2)cc1 | 0.02% (inactive)

From PubChem BioAssay AID743363 (Broad Institute, 2014)
